PubChem BioAssay (NCATS)
“And” between values parts separate entries of the source, which are not always exact repeats. Equal entries are not always repeated. Results filed as inconclusive are left out. A structure can be active in one record and inactive in another. The source made the active and inactive calls. Unless noted, calls follow the shape of the dose curve; as a rule, active = well fitted curve in the direction sought with a large enough effect; inconclusive = small, poorly fitted or top-dose-only effect, or another doubt; inactive = no such curve, though single readings can be large; an effect the other way counts as inactive or inconclusive.

Experiments:
[1] = target: T1, Hexokinase-4 (Homo sapiens) + Glucokinase regulatory protein (Homo sapiens) (UniProt P35557+Q14397); test: qHTS assay for inhibitors of recombinant human GCK-GKRP interaction: ADP-Glo assay (AID 743206); also: potency is read from the fitted curve at half-maximal effect
Method in brief: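 Pin-transferred compounds meet a 15 nM GST-GCK/15 nM FLAG-GKRP/2 uM S6P mix (dispense concentrations). ATP is then added to 0.4 mM final with 5 mM glucose, and the reaction runs 60 min at room temperature. ADP is quantified luminescently.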

[2] = target: T1, Hexokinase-4 (Homo sapiens) + Glucokinase regulatory protein (Homo sapiens); test: qHTS assay for inhibitors of recombinant human GCK-GKRP interaction: HTRF assay (AID 743207); also: potency is read from the fitted curve at half-maximal effect
Method in brief: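 HTRF read-out (ex 320 nm; 615/665 nm emission) after 60 min RT equilibration of 5 nM GST-GCK, 5 nM FLAG-GKRP, 2 uM S6P, compound and anti-FLAG/anti-GST detection antibodies; signal normalized between DMSO wells with and without GCK.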

[3] = qHTS Assay for Identifying Gametocytocidal Compounds (AID 743244); also: potency is read from the fitted curve at half-maximal effect;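 as to max response: % is scaled to controls: 0 for no effect and ±100 for the full control effect; actives lower the fluorescent signal which means gametocytes are killed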; details: P. falciparum 3D7 stage III-V gametocytes, alamarBlue, 72 h; max response: stronger effect = lower value
Method in brief: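 Fluorescence at Ex 525/Em 598 nm, recorded 24 h after alamarBlue addition, reports residual metabolic activity of 3D7 gametocytes (stages III–V) following 72 h compound exposure at 37 °C, 5% CO2.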

[4] = qHTS profiling of the MIPE4 collection as inhibitors of Plasmodium falciparum (3D7) proliferation (AID 743344; call rule not given here;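 also: scaled between DMSO vehicle wells and 0.29 µM artemisinin as full inhibition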); details: P. falciparum 3D7 in erythrocytes, SYBR Green DNA fluorescence, 72 h; at 28.5 µM (top of the series) unless noted
Method in brief: (§1)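 Parasite DNA was quantified by SYBR Green I fluorescence (ex 485, em 535 nm) after overnight lysis in saponin/Triton buffer at room temperature. Cultures at 0.3% parasitemia and 2.5% hematocrit were first exposed to compound for 72 h at 37 C; signals were normalised to artemisinin (0.29 uM) and vehicle wells.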

[5] = qHTS profiling of the MIPE4 collection as inhibitors of Plasmodium falciparum (DD2) proliferation (AID 743345; call rule not given here); details: P. falciparum Dd2 in erythrocytes, SYBR Green DNA, 72 h; at 28.5 µM (top of the series) unless noted
Method in brief: as §1

[6] = qHTS profiling of the MIPE4 collection as inhibitors of Plasmodium falciparum (DD2) proliferation (Rep 2) (AID 743346; call rule not given here); details: P. falciparum Dd2 in erythrocytes, SYBR Green DNA, 72 h; at 28.5 µM (top of the series) unless noted
Method in brief: as §1

[7] = qHTS profiling of the MIPE4 collection as inhibitors of Plasmodium falciparum (HB3) proliferation (AID 743347; call rule not given here;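 also: plate controls were DMSO vehicle wells for no effect and artemisinin wells for full effect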); details: P. falciparum HB3 in erythrocytes, SYBR Green DNA, 72 h; at 28.5 µM (top of the series) unless noted
Method in brief: as §1

[8] = High-throughput drug toxicity screening in the BPDCN cell line Gen2.2 (AID 1224824; call rule not given here;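 also: cells exposed to compounds for 48 h before reading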); details: Gen2.2 BPDCN cells; at 45.8 µM (top of the series) unless noted
Method in brief: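 CellTiter-Glo luminescence after 48 h compound exposure of Gen2.2 cells; percent activity set with DMSO as 100% and bortezomib (9.2 uM final) as 0%. Cells seeded at 500 per well, RPMI + 10% FBS, 37 °C.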

[9] = High-throughput drug toxicity screening in the BPDCN cell line Cal-1 (AID 1224825; call rule not given here); details: Cal-1 BPDCN cell viability, qHTS; at 45.8 µM (top of the series) unless noted
Method in brief: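 CellTiter-Glo luminescence after 48 h compound exposure; percent activity scaled with DMSO as 100% and bortezomib (9.2 uM final) as 0%. Cal-1 cells seeded at 500/well in RPMI, 10% FBS, no phenol red.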

[10] = qHTS assay for measurement of the activity of small molecule inhibitors on Zika virus induced Caspase-3 activity in human iPSC derived neural progenitor cells (hNPCs) (AID 1224857); also: % of control where 0% means no effect; nearly all actives have a fitted effect of over 65% in size
Method in brief: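 Zika virus (2 FFU/cell) infection of human iPSC-derived NPCs, 6 h, following 1 h compound preincubation. Read-out: Caspase-Glo 3/7 luminescence.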

[11] = qHTS assay for measurement of the activity of small molecule inhibitors on Zika virus induced Caspase-3 activity in human astrocytoma cells (AID 1224859);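 also: plate controls were ZIKV-infected untreated cells for no effect and uninfected cells for full effect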
Method in brief: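 Caspase activation in ZIKV-infected SNB-19 cells (2 FFU/cell, 6 h) measured by Caspase-Glo 3/7 luminescence after 30 min RT; compound pre-incubated 1 h; normalised to uninfected and infected controls.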

[12] = qHTS Screen of the MIPE 4.0 Collection Against Ewings Sarcoma (TC32) (AID 1259256); also: nearly all actives have a fitted effect of over 45% in size; also: potency is read from the fitted curve at half-maximal effect
Method in brief: (§2)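 Dose series incubated 48 h with cells in RPMI plus 5% FBS, glutamine and penicillin/streptomycin; cell viability then quantified via CellTiter-Glo.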

[13] = qHTS Screen of the MIPE 4.0 Collection Against Ewings Sarcoma (TC71) (AID 1259253); also: nearly all actives have a fitted effect of over 40% in size; also: potency is read from the fitted curve at half-maximal effect
Method in brief: as §2

[14] = qHTS Screen of the MIPE 4.0 Collection Against Ewings Sarcoma (EW8) (AID 1259255); also: nearly all actives have a fitted effect of over 35% in size; also: potency is read from the fitted curve at half-maximal effect;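 as to viability: 100% = DMSO-treated cells and 0% = medium-only wells without cells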
Method in brief: as §2

[15] = qHTS Screen of the MIPE 4.0 Collection Against Ewings Sarcoma (RDES) (AID 1259252); also: nearly all actives have a fitted effect of over 35% in size; also: potency is read from the fitted curve at half-maximal effect
Method in brief: as §2

[16] = qHTS assay for cell viability of HEK293 cells (AID 743288); details: ATP luminescence (CellTiter-Glo), 18 h; max response: stronger effect = lower value; also: % is scaled to controls: 0 for no effect and ±100 for the full control effect; nearly all actives have a fitted effect of over 50% in size
Method in brief: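 ATP luminescence (CellTiter-Glo) reports metabolically competent cell number after parental HEK293 cells, 2,000/well, were treated with DMSO-dissolved compounds for 18 h at 37 C; reagent incubation 30 min, room temperature.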

[17] = qHTS assay for cell viability of the p53RE-bla HCT-116 cell line (AID 743292); also: % is scaled to controls: 0 for no effect and ±100 for the full control effect; nearly all actives have a fitted effect of over 55% in size
Method in brief: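 Compound-exposed HCT-116 (p53RE-bla) cells, 4,000 per well, were kept 16 h at 37 C following a 5 h preincubation. Cell number was estimated from total ATP by CellTiter-Glo luminescence read after 30 min at room temperature.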

T1 sequence (P35557 whole entry, looked up): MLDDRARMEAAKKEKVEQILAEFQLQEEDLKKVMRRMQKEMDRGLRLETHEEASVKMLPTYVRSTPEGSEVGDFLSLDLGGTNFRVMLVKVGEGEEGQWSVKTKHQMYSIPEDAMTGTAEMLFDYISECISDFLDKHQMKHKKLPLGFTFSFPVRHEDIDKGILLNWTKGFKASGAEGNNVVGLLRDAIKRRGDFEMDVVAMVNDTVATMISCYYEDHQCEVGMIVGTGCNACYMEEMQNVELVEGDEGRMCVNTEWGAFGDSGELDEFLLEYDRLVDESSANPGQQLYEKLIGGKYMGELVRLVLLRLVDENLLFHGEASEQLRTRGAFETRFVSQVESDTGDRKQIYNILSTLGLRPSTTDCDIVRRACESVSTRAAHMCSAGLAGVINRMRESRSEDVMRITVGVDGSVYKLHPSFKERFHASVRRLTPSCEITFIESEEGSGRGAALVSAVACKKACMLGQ
T1 sequence (Q14397 whole entry, looked up): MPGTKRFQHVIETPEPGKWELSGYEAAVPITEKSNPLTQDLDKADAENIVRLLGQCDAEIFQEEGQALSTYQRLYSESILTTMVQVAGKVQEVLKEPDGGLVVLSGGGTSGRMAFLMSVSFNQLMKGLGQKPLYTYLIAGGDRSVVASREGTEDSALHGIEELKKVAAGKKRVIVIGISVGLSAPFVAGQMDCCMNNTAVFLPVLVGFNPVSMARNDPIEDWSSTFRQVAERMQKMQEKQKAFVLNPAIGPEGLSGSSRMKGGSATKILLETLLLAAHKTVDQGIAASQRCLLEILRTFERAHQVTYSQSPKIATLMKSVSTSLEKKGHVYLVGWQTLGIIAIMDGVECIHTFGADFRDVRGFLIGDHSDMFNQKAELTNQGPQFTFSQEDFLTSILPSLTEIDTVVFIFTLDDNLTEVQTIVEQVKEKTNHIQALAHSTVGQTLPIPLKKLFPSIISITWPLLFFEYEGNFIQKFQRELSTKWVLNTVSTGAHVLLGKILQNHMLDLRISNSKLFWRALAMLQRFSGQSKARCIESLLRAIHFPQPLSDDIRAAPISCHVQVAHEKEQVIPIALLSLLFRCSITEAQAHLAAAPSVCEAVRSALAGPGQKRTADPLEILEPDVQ

SMILES | Potency [1] | Potency [2] | max response [3] | parasite growth, % of DMSO control [4] | parasite growth remaining, % of DMSO control (lower = more inhibition) [5] | parasite growth, % of control (lower = inhibition) [6] | growth, % of control [7] | cell viability, % of control (lower = more cytotoxic) [8] | viability (% of control) [9] | Potency [10] | Potency [11] | Potency [12] | Potency [13] | Potency [14] | Potency [3] | Potency [15] | max response [16] | Potency [17]
COc1ccccc1OCCNCC(O)COc1cccc2[nH]c3ccccc3c12 (stereo not drawn) | inactive | inactive | 6.87% (inactive) and 32.1% (inactive) | 16.5% | 17.9% | 20.7% | 5.04% | 167% | 89.8% | inactive | inactive | inactive | – | – | – | – | – | –
Cc1ccc(C(=O)Nc2ccc(S(=O)(=O)O)c3cc(S(=O)(=O)O)cc(S(=O)(=O)O)c23)cc1NC(=O)c1cccc(NC(=O)Nc2cccc(C(=O)Nc3cc(C(=O)Nc4ccc(S(=O)(=O)O)c5cc(S(=O)(=O)O)cc(S(=O)(=O)O)c45)ccc3C)c2)c1 | 5.62 µM (active) | 17.8 µM (active) | 35.1% (inactive) and 2.76% (inactive) | 19.9% | – | 23.2% | 66.1% | 58.9% | 102% | inactive | inactive | – | inactive | inactive | – | – | – | –
Clc1ccc2c(c1)C(N1CCNCC1)=Nc1ccccc1O2 | inactive | inactive | -3.09% (inactive) | 50.7% | – | 27.9% | 67.9% | 72.6% | 102% | inactive | – | 18.7 µM (active) | 16.6 µM (active) | 16.6 µM (active) | 0.794 µM (active) | 10.5 µM (active) | – | –
CN1C(C(=O)Nc2ccccn2)=C(O)c2ccccc2S1(=O)=O | inactive | inactive | -1.29% (inactive) and 1.85% (inactive) | 77.2% | 88.2% | 136% | 90.6% | 61.5% | 8.08% | inactive | inactive | – | – | – | – | – | – | –
CNCCCC12CCC(c3ccccc31)c1ccccc12 | inactive | inactive | – | 16.9% | 21.8% | 21.9% | 7.27% | 8.38% | 13.7% | inactive | inactive | 23.5 µM (active) | – | 18.7 µM (active) | – | – | – | –
CS(=O)(=O)Nc1ccc([N+](=O)[O-])cc1Oc1ccccc1 | inactive | inactive | -0.179% (inactive) and 5.92% (inactive) | 87.3% | 94.3% | 84.4% | 92.7% | 111% | 17% | inactive | inactive | 14.8 µM (active) | 16.6 µM (active) | 16.6 µM (active) | – | – | – | –
O=C(c1ccc(F)cc1)C1CCN(CCn2c(=O)[nH]c3ccccc3c2=O)CC1 | inactive | inactive | 7.32% (inactive) and -5.52% (inactive) | 109% | – | 104% | 61.3% | 216% | 112% | inactive | inactive | inactive | – | – | – | inactive | – | –
NC(=O)OCC(COC(N)=O)c1ccccc1 | inactive | inactive | 0.706% (inactive) and 21.3% (inactive) | 97.2% | 97.8% | 95.5% | 63.7% | 156% | 96.1% | inactive | inactive | 5.9 µM (active) | – | – | – | inactive | – | –
C[C@@H]1CC(=O)NN=C1c1ccc(NN=C(C#N)C#N)cc1 | – | – | 16.6% (inactive) | 8.76% | 6.4% | 33.2% | 9.14% | 7.71% | 5.81% | inactive | inactive | 20.9 µM (active) | 29.6 µM (active) | 20.9 µM (active) | – | – | – | –
O=C(C1CCCCC1)N1CC(=O)N2CCc3ccccc3C2C1 (stereo not drawn) | – | – | 3.64% (inactive) and 8.77% (inactive) | 61.4% | 89.3% | – | – | 246% | 105% | inactive | inactive | inactive | – | inactive | – | – | – | –
CC1COc2c(N3CCN(C)CC3)c(F)cc3c(=O)c(C(=O)O)cn1c23 (stereo not drawn) | inactive | inactive | 18.2% (inactive) and 27.4% (inactive) | 59.3% | 84.7% | 76.4% | 76.3% | 147% | 42.1% | inactive | inactive | inactive | – | inactive | – | – | – | –
CN(C)CCC=C1c2ccccc2C=Cc2ccccc21 | inactive | inactive | – | 58.1% | 62.8% | 42.4% | 68.3% | 41.3% | 67.7% | inactive | inactive | 16.6 µM (active) | 20.9 µM (active) | 16.6 µM (active) | 10 µM (active) | – | – | –
O=C(CCCN1CCC(O)(c2ccc(Cl)cc2)CC1)c1ccc(F)cc1 | – | – | – | – | – | – | – | 58.3% | 48.3% | inactive | inactive | 20.9 µM (active) | 18.7 µM (active) | – | – | – | -20.6% (inactive) | inactive
Cc1cnc(C(=O)NCCc2ccc(S(=O)(=O)NC(=O)NC3CCCCC3)cc2)cn1 | inactive | inactive | 32.6% (inactive) and 12.5% (inactive) | 7.98% | – | 9.38% | 3.73% | 112% | 58.3% | inactive | inactive | – | – | – | – | – | – | –
O=c1[nH]cc(F)c(=O)[nH]1 | inactive | inactive | 14.8% (inactive) and 3.27% (inactive) | – | 18.8% | – | – | 118% | 29.1% | inactive | inactive | 9.35 µM (active) | – | – | – | 5.26 µM (active) | -0.211% (inactive) | inactive
Cc1cc(C(C)(C)C)c(O)c(C)c1CC1=NCCN1 | inactive | inactive | -1.21% (inactive) and 27.5% (inactive) | 80.6% | – | 68.6% | 98.3% | 97.9% | 110% | inactive | inactive | – | – | – | – | – | – | –
